# Source: ChEMBL document CHEMBL3988442, “University of Dundee, Small-Polar-MMV Screening Library” (2021)
# For some assays here: Entries with a potency or affinity are not part of this list.
# How the values were obtained:
# Set-up in all cases: scale not given: direction of the effect not stated beside the values
# [1] = target: Protein translocase subunit SecA (Escherichia coli (strain K12)) (UniProt P10408); experiment: Assay to Identify E. coli SecA ATPase Inhibitors; type: functional; conditions: 30 µM
# Protein translocase subunit SecA (Escherichia coli (strain K12)), sequence (P10408 whole entry): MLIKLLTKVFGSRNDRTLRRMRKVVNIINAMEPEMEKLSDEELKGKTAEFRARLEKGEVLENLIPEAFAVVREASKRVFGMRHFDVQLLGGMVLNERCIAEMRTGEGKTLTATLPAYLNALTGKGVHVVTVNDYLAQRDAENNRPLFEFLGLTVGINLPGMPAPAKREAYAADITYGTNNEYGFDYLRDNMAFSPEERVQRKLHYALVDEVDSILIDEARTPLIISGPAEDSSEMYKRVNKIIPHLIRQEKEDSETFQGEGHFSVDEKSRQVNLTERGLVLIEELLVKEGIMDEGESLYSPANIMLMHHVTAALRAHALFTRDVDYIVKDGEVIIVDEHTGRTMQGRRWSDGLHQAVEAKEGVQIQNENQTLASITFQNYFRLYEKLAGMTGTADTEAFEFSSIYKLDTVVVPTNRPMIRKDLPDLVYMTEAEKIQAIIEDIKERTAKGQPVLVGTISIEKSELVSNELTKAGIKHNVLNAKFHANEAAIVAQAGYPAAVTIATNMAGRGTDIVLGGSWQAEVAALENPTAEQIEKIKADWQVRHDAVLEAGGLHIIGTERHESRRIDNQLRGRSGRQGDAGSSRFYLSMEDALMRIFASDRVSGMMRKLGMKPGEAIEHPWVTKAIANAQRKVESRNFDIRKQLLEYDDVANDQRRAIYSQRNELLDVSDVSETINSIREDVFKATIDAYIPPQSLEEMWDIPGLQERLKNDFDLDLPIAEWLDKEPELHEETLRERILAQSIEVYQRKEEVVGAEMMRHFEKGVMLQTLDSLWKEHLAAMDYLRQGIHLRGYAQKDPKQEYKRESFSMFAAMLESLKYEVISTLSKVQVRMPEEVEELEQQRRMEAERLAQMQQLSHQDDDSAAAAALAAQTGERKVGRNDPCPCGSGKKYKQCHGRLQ
# [2] = target: T1, Ubiquitin-activating enzyme e1, putative (Leishmania donovani (strain BPK282A1)) (UniProt E9BSI1); experiment: Leishmania donovani Ubiquitin Activating Enzyme (LdE1); type: functional; conditions: 30 µM
# T1 sequence (whole entry): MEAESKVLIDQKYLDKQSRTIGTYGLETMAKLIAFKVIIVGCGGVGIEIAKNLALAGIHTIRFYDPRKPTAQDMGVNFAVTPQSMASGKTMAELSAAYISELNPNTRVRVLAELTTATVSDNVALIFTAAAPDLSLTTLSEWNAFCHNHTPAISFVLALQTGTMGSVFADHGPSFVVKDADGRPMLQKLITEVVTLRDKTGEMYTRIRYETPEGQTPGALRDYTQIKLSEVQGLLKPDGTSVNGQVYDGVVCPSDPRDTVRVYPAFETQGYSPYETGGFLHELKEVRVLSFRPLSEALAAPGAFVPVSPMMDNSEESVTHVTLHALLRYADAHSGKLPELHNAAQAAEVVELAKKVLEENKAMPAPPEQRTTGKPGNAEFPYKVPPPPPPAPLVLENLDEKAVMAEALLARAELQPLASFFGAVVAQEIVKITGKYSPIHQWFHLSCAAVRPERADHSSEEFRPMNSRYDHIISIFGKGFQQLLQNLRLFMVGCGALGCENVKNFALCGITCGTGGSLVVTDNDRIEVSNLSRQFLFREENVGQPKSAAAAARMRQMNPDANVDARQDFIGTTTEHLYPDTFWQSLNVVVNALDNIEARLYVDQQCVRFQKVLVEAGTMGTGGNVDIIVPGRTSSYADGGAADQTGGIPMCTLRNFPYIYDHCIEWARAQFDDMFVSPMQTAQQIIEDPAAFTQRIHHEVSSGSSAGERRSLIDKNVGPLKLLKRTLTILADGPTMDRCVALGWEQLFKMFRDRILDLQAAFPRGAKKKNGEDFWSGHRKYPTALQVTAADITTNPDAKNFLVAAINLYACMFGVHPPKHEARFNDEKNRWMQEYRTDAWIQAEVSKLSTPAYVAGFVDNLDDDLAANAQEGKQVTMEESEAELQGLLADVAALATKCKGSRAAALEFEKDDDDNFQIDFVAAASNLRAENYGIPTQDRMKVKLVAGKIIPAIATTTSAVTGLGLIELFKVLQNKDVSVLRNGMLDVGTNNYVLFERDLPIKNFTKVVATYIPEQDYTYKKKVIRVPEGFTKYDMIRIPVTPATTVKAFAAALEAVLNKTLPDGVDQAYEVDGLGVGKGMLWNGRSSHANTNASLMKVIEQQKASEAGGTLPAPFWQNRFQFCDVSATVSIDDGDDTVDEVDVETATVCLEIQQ
# [3] = target: Sialic acid-binding Ig-like lectin 9 (Homo sapiens) (UniProt Q9Y336); experiment: Hs-Siglec9 ALPHAscreen SOP 20170721; conditions: 10 µM
# Sialic acid-binding Ig-like lectin 9 (Homo sapiens), sequence (Q9Y336 whole entry): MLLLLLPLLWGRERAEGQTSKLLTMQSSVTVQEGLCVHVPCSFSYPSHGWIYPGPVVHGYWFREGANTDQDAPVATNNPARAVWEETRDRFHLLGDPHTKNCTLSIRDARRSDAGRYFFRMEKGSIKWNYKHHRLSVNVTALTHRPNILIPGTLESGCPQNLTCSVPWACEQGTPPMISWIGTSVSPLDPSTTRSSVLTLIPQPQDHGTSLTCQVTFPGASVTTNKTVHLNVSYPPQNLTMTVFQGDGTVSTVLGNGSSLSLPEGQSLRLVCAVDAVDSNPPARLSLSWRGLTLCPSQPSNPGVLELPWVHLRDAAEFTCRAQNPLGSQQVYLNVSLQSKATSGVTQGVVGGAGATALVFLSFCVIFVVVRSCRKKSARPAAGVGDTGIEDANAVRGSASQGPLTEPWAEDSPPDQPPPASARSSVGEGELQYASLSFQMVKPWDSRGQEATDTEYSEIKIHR
# Trypanosoma cruzi = experiment: Trypanosoma cruzi phosphomannomutase and mannose-1-phosphate guanylyltransferase assay; type: functional; conditions: 10 µM
# [4] = target: T2, Arginase-2, mitochondrial (Homo sapiens) (UniProt P78540); experiment: in vitro enzyme assay to detect the production of urea directly proportional to the activity of Arginase II; type: functional; conditions: 33.3 µM; also: in the data most compounds retested in dose-response had high values
# T2 sequence (whole entry): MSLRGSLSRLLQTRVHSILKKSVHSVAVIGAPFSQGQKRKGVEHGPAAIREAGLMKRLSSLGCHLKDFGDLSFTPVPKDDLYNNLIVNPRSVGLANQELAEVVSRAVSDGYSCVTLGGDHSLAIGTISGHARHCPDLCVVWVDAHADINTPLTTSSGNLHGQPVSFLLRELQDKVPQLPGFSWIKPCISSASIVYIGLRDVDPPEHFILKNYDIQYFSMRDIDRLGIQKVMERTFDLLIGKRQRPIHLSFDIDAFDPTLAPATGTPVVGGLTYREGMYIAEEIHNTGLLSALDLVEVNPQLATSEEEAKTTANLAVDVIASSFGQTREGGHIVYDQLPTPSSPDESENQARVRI
# [5] = target: T3, Proteasome subunit beta (Trypanosoma cruzi) (UniProt O96673); experiment: Trypanosoma cruzi proteasome chymotrypsin-like activity (TcProtChymo) assay.; also: in the data most compounds retested in dose-response had high values; type: functional; conditions: 9.37 µM
# T3 sequence (whole entry): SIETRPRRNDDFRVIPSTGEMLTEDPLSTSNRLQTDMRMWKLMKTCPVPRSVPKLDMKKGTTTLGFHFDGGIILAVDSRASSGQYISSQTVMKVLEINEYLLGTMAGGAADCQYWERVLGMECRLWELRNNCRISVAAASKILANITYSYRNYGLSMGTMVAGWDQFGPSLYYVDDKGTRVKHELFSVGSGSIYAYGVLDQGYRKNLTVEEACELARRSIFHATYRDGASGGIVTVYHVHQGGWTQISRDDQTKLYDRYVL
# Homo sapiens = organism: Homo sapiens; experiment: To identify inhibition of the IFN signalling (Jak-Stat) pathway via expression of an eGFP reporter gene under the control of an IFN-stimulated response element (ISRE) containing MxA promoter.; type: functional; conditions: 30 µM
# [6] = target: T4, Tyrosyl-tRNA synthetase, putative (Trypanosoma cruzi (strain CL Brener)) (UniProt Q4DSP6); experiment: Trypanosoma cruzi tyrosyl tRNA synthetase (TcYRS) _High Tyrosine SOP; type: functional; conditions: 30 µM; also: in the data most compounds retested in dose-response had high values
# T4 sequence (whole entry): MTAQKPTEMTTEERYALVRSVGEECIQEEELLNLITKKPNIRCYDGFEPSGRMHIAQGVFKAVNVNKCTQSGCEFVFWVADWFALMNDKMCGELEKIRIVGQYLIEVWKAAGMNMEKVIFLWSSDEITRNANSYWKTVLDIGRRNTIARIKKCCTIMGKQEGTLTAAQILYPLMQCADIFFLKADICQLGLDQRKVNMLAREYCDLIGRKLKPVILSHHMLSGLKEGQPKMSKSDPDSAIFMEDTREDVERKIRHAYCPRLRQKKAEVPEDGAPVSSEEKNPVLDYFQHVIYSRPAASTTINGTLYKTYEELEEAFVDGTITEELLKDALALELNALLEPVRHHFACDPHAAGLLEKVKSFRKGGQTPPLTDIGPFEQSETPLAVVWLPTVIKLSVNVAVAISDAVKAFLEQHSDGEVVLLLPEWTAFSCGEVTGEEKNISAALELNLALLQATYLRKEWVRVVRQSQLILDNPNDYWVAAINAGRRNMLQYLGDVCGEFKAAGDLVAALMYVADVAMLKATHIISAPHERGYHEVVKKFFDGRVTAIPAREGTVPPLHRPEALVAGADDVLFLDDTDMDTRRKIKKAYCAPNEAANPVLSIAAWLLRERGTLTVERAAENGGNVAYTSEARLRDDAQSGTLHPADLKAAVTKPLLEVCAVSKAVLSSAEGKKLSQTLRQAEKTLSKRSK
# [7] = target: T4, Tyrosyl-tRNA synthetase, putative (Trypanosoma cruzi (strain CL Brener)); experiment: Trypanosoma cruzi tyrosyl tRNA synthetase (TcYRS) SOP; type: functional; conditions: 30 µM
# [8] = target: Chromo domain-containing protein 1 (Saccharomyces cerevisiae (strain ATCC 204508 / S288c) (Baker's yeast)) (UniProt P32657); experiment: ScCHD-1 Enzyme Inhibition Assay; type: functional; conditions: 30 µM; also: in the data most compounds retested in dose-response had high values
# Chromo domain-containing protein 1 (Saccharomyces cerevisiae (strain ATCC 204508 / S288c) (Baker's yeast)), sequence (P32657 whole entry, the tested form may be a part): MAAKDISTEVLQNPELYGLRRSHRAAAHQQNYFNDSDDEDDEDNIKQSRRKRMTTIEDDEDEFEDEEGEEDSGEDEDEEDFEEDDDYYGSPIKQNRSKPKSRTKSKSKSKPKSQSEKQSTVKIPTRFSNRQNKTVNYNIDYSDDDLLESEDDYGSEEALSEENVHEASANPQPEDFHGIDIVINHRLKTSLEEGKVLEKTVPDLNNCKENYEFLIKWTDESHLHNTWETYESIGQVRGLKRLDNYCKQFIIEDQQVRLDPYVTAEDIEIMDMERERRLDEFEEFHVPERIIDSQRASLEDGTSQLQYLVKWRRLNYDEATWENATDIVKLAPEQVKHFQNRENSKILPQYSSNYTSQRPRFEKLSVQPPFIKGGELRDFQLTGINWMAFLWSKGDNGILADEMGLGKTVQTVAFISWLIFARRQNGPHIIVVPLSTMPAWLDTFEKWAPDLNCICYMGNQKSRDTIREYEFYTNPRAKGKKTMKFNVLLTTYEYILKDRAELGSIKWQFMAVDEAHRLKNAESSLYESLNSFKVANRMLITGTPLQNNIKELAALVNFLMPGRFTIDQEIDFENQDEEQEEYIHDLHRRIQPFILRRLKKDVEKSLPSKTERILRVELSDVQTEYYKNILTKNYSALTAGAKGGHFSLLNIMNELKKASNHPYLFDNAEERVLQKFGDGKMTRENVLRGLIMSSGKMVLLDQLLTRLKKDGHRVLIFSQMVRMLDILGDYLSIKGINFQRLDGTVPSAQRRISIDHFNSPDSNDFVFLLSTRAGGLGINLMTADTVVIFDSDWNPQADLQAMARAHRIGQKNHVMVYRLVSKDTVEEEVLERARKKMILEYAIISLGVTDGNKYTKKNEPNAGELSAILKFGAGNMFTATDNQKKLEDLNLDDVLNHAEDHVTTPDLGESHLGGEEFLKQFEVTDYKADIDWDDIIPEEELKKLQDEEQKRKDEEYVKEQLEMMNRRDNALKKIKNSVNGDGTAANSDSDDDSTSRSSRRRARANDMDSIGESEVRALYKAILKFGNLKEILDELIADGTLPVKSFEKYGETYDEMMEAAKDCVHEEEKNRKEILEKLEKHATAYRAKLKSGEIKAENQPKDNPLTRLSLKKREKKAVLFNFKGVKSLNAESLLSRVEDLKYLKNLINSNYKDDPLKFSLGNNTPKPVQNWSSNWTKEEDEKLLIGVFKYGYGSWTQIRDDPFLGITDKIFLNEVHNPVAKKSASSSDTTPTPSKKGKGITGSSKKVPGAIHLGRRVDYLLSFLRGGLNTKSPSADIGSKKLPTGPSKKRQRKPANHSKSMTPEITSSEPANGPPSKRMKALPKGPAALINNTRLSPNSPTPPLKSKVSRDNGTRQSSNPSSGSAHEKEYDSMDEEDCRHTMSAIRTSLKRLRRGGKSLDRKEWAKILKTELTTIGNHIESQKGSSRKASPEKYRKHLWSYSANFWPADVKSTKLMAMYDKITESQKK
smiles,measurement,setting,value
CC[C@@H]1N(Cc2ccsc2)CCC[C@]12CCC(=O)N2C,Percent Effect,[1],-5.65%
same,Percent Effect,[2],3.9%
same,Percent Effect,[3],-0.653%
same,Percent Effect,Trypanosoma cruzi,-1.69%
same,Percent Effect,[4],1.37%
same,Percent Effect,[5],2.66%
same,Percent Effect,Homo sapiens,32.3%
same,Percent Effect,[6],-0.966%
same,Percent Effect,[7],-12.5%
same,Percent Effect,[8],0.966%
CC(C)CCN(C)C(=O)c1nc(S(C)(=O)=O)n2ccccc12,Percent Effect,[1],-4.72%
same,Percent Effect,[2],12.8%
same,Percent Effect,[3],-6.5%
same,Percent Effect,Trypanosoma cruzi,5.16%
same,Percent Effect,[4],1.23%
same,Percent Effect,[5],2.13%
same,Percent Effect,Homo sapiens,0.306%
same,Percent Effect,[6],6.22%
same,Percent Effect,[7],10.8%
same,Percent Effect,[8],-1.74%
CC(=O)N1CCC2(CCCN(Cc3ccc(Cl)c(C(F)(F)F)c3)C2)C1 (stereo not given),Percent Effect,[1],-6.95%
same,Percent Effect,[2],3.9%
same,Percent Effect,[3],-5.84%
same,Percent Effect,Trypanosoma cruzi,1.07%
same,Percent Effect,[4],-1.22%
same,Percent Effect,[5],1.15%
same,Percent Effect,Homo sapiens,-5.5%
same,Percent Effect,[6],-8.95%
same,Percent Effect,[7],10.3%
same,Percent Effect,[8],0.22%
CCn1ccnc1CNCC1CCCN1c1cccnn1 (stereo not given),Percent Effect,[1],-4.44%
same,Percent Effect,[2],2.67%
same,Percent Effect,[3],5.47%
same,Percent Effect,Trypanosoma cruzi,0.803%
same,Percent Effect,[4],0.444%
same,Percent Effect,[5],1.78%
same,Percent Effect,Homo sapiens,9.51%
same,Percent Effect,[6],6.84%
same,Percent Effect,[7],12.8%
same,Percent Effect,[8],-8.32%
C[C@H]1CN(Cc2cnn(C)c2)C[C@@]12CCN(Cc1cccnc1)C2=O,Percent Effect,[1],-2.17%
same,Percent Effect,[2],11.7%
same,Percent Effect,[3],0.906%
same,Percent Effect,Trypanosoma cruzi,-5.07%
same,Percent Effect,[4],4.57%
same,Percent Effect,[5],4.21%
same,Percent Effect,Homo sapiens,23.4%
same,Percent Effect,[6],6.76%
same,Percent Effect,[7],2.5%
same,Percent Effect,[8],-3.65%
COc1cccc(OCC2CCCN(C(C)=O)C2)c1 (stereo not given),Percent Effect,[1],-1.78%
same,Percent Effect,[2],14.7%
same,Percent Effect,[3],-3.67%
same,Percent Effect,Trypanosoma cruzi,-0.395%
same,Percent Effect,[4],-3.1%
same,Percent Effect,[5],25.4%
same,Percent Effect,Homo sapiens,8.14%
same,Percent Effect,[6],2.12%
same,Percent Effect,[7],15%
same,Percent Effect,[8],-24.1%
c1cnnc(N2CCCC2CNCc2nc(-c3ccsc3)no2)c1 (stereo not given),Percent Effect,[1],-4.07%
same,Percent Effect,[2],-23.1%
same,Percent Effect,[3],-7.35%
same,Percent Effect,Trypanosoma cruzi,9.11%
same,Percent Effect,[4],-6.15%
same,Percent Effect,[5],0.256%
same,Percent Effect,Homo sapiens,-10.2%
same,Percent Effect,[6],5.26%
same,Percent Effect,[7],6.02%
same,Percent Effect,[8],-1.74%
O=C1CC2(CCN(Cc3ccoc3)C2)CN1c1ccc2c(c1)OCO2 (stereo not given),Percent Effect,[1],-7.31%
same,Percent Effect,[2],1.3%
same,Percent Effect,[3],-0.448%
same,Percent Effect,Trypanosoma cruzi,1.85%
same,Percent Effect,[4],0.81%
same,Percent Effect,[5],4.68%
same,Percent Effect,Homo sapiens,4.43%
same,Percent Effect,[6],7.89%
same,Percent Effect,[7],10.3%
same,Percent Effect,[8],-0.51%
CC(C)c1nnc2n1CCN(C(=O)c1cccc(C(F)(F)F)c1)C2,Percent Effect,[1],-5.89%
same,Percent Effect,[2],18.7%
same,Percent Effect,[3],10%
same,Percent Effect,Trypanosoma cruzi,2.81%
same,Percent Effect,[4],1.33%
same,Percent Effect,[5],6.19%
same,Percent Effect,Homo sapiens,7.24%
same,Percent Effect,[6],6.84%
same,Percent Effect,[7],15.4%
same,Percent Effect,[8],-7.15%
Cc1nn(C)c(Cl)c1CNCc1ccc(OCC(N)=O)cc1,Percent Effect,[1],-6.28%
same,Percent Effect,[2],10.7%
same,Percent Effect,[3],0.0227%
same,Percent Effect,Trypanosoma cruzi,4.42%
same,Percent Effect,[4],2.22%
same,Percent Effect,[5],10.9%
same,Percent Effect,Homo sapiens,16.6%
same,Percent Effect,[6],1.58%
same,Percent Effect,[7],12.8%
same,Percent Effect,[8],-10.2%
c1ccc(C(OCCNC2CCc3ncnn3C2)c2ccccc2)cc1 (stereo not given),Percent Effect,[1],-5.97%
same,Percent Effect,[2],10.4%
same,Percent Effect,[3],5.43%
same,Percent Effect,Trypanosoma cruzi,5.41%
same,Percent Effect,[4],-4.3%
same,Percent Effect,[5],0.526%
same,Percent Effect,Homo sapiens,-3.8%
same,Percent Effect,[6],0.98%
same,Percent Effect,[7],18.8%
same,Percent Effect,[8],-13.3%
Cc1ccc(C(=O)N2CCC3(CC2)CCN(CCN(C)C)C3=O)cn1,Percent Effect,[1],-3.6%
same,Percent Effect,[2],6.49%
same,Percent Effect,[3],-4.15%
same,Percent Effect,Trypanosoma cruzi,-1.31%
same,Percent Effect,[4],-0.457%
same,Percent Effect,[5],6.44%
same,Percent Effect,Homo sapiens,11.3%
same,Percent Effect,[6],7.73%
same,Percent Effect,[7],7.5%
same,Percent Effect,[8],-6.63%
CC(C)(C)c1cn2nc(N3CCC[C@@H]3CO)sc2n1,Percent Effect,[1],-2.65%
same,Percent Effect,[2],10.3%
same,Percent Effect,[3],-1.69%
same,Percent Effect,Trypanosoma cruzi,-0.282%
same,Percent Effect,[4],2.87%
same,Percent Effect,[5],6.57%
same,Percent Effect,Homo sapiens,2.26%
same,Percent Effect,[6],2.39%
same,Percent Effect,[7],13.2%
same,Percent Effect,[8],-0.0525%
CC(C)c1nc(CC(=O)N2CCCC(n3cncn3)C2)cs1 (stereo not given),Percent Effect,[1],-0.0395%
same,Percent Effect,[2],20.5%
same,Percent Effect,[3],-14.2%
same,Percent Effect,Trypanosoma cruzi,4.6%
same,Percent Effect,[4],8.2%
same,Percent Effect,[5],14.2%
same,Percent Effect,Homo sapiens,24%
same,Percent Effect,[6],1.44%
same,Percent Effect,[7],22.9%
same,Percent Effect,[8],-5.56%
